According to PubChem BioAssay AID1779 (Sanford-Burnham Center for Chemical Genomics, 2009):
Among all 290,000 compounds or so, about 160 (0.055%) were called active. The sample holds actives, similar compounds and a random draw of the others, so the mix is not that of the screen. Unmarked numbers belong to inactive results. Cut-off read from the data, not from the text of the source: active = inhibition above about 50%; inactive = the rest.

The molecules below were run against Tyrosine-protein phosphatase non-receptor type 22 (Homo sapiens) (UniProt Q9Y2R2) (assay: inhibitors of LYP phosphatase, biochemical, fluorescence intensity, uHTS (AID 1779;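 note: plate controls were vehicle with enzyme for no effect and no enzyme for full effect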)). Conditions: recombinant LYP phosphatase, at 11.5 µM, active compounds read high.
Tyrosine-protein phosphatase non-receptor type 22 (Homo sapiens), sequence (Q9Y2R2 whole entry, looked up): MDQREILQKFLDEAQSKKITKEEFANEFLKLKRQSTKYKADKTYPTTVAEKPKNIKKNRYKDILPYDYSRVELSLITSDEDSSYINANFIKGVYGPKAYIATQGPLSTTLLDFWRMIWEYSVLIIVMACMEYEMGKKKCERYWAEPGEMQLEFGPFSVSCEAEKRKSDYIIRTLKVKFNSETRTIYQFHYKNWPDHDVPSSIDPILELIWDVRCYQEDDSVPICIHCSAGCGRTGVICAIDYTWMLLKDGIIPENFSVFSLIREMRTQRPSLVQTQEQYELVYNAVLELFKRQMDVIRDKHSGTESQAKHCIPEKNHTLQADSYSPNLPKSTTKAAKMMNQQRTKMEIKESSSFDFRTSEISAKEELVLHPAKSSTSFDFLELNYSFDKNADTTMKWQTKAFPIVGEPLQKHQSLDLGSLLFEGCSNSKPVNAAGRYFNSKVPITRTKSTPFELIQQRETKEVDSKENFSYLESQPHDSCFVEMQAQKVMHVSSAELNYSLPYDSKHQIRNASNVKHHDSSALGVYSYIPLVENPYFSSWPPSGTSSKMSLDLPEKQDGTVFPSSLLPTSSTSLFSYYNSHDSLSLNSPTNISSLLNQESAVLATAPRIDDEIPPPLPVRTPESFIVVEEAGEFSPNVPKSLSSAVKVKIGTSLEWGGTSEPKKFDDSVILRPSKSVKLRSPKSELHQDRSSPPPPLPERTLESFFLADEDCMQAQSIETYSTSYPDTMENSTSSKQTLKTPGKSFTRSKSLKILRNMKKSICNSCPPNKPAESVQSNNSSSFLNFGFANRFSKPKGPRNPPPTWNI

| Structure (SMILES) | inhibition |
| --- | --- |
| O=C(Cn1c(=O)n(-c2cccc(C(F)(F)F)c2)c(=O)c2sccc21)NCC1CCCO1 (stereo not given) | -9.3% |
| Cc1cc(Cl)ccc1OCC(=O)OCC(=O)Nc1ccc(F)c([N+](=O)[O-])c1 | 62% (active) |
| Clc1ccc(-c2ccn[nH]2)cc1 | -8.1% |
| NS(=O)(=O)c1cc(C(=O)OCC(=O)N2CCOCC2)ccc1Cl | -4% |
| O=C(Nc1cc(Cl)cc(Cl)c1)C(NCC1CCCO1)c1ccccc1 (stereo not given) | 0% |
| COc1ccc(C2CC(=O)OC3=C2C(=O)CC(C)(C)C3)c(OC)c1 (stereo not given) | -2.3% |
| CO/C([O-])=N/c1c[n+](-c2ccc(Cl)cc2)no1 | -3.1% |
| Cc1ccccc1NS(=O)(=O)c1cc(S(C)(=O)=O)ccc1Cl | -0.4% |
| COc1cc2c(cc1OC)C(C(=O)N1CCCC1)C(c1ccccc1F)N(C)C2=O (stereo not given) | -2.7% |
| O=C(c1ccco1)N1CCN(C(=O)C2CC(=O)N(c3ccc(Cl)cc3)C2)CC1 (stereo not given) | -14.5% |
| O=C(Nc1ccccc1C(=O)NCCc1ccccc1)c1ccco1 | -1.8% |
| CSc1nsc(SCC(=O)Nc2cccc(NC(C)=O)c2)n1 | -3.8% |
| CSc1nsc(SCC(=O)Nc2cccc(C(C)=O)c2)n1 | 52.6% (active) |
| COc1cccc(C(=O)NNC(=O)C(=O)N2CCCCC2)c1 | -8.5% |
| COCCn1c(C)cc(C(=O)COc2ncnc3ccc(Br)cc23)c1C | -1.5% |
| NC(=O)CC(NC(=O)Cc1ccc(Br)cc1)c1ccc(NC2CCC2)c([N+](=O)[O-])c1 (stereo not given) | -1.3% |
| Cc1nc2c(c(=O)n1Cc1ccccc1Cl)c1nc3ccccc3nc1n2Cc1ccco1 | -4.4% |
| N#CC(C(=O)NC1CCCCC1)=C1CCCCC1 | 62.7% (active) |
| Cc1cc(NC(=O)c2cc(-c3ccc(C)s3)nc3ccccc23)no1 | -4.3% |
| CCCc1cc(-c2n[nH]c(=S)n2CC(C)C)cs1 | 58.3% (active) |
| Cc1ccc(-n2c(=O)c3cc4c(=O)n(-c5ccc(C)c(C)c5)c(=O)c4c(C(=O)c4ccc(C(=O)O)cc4)c3c2=O)cc1C | 85.8% (active) |
| CCOc1ccc(N(CC(=O)NC(C)C)C(=O)CCC(=O)Nc2ccccn2)cc1 | 2.9% |
| COc1ccc(COC(=O)Nc2cn(C)nc2C(F)(F)F)cc1 | 1.1% |
| CC12CCC(=O)N1c1ccccc1C(=O)N2c1ccccc1 (stereo not given) | 66.6% (active) |

| Structure (SMILES) | inhibition |
| --- | --- |
| CC(=O)c1ccc2noc(-c3cccc(C)c3)c2c1 | 8.5% |
| CN1CCN(S(=O)(=O)c2cccc(C(=O)NCCOc3ccccc3F)c2)CC1 | -15.4% |
| O=C(c1cccs1)c1no[n+]([O-])c1C(=O)c1cccs1 | 55.5% (active) |
| COc1ccc(CNC(=O)c2cc(-c3cc(C)ccc3O)n[nH]2)cc1 | -3.7% |
| CC1Sc2ccc(S(=O)(=O)CCC(=O)NC3CCCC(C)C3C)cc2NC1=O (stereo not given) | -6.7% |
| COc1ccc(-c2cc(C(=O)NCCc3ccc(S(N)(=O)=O)cc3)c3ccccc3n2)cc1 | -2.5% |
| CCOc1ccc(Nc2nc(N)c([N+](=O)[O-])c(N3CCN(CC)CC3)n2)cc1 | -3.7% |
| CCOC(=O)C1=C(C)NC(=S)NC1c1ccc(-c2cccc(Cl)c2C)o1 (stereo not given) | 8.2% |
| Cc1cnc2cc(Cl)c(Cl)cc2n1 | -3.4% |
| CN(C)S(=O)(=O)N1CCN(S(=O)(=O)c2ccc3ccccc3c2)CC1 | 71.6% (active) |
| COc1ccccc1N1CCN(C(=O)C2CCN(C(=O)c3ccccc3Cl)CC2)CC1 | 69.4% (active) |
| CC(C)(C)S(=O)(=O)c1cnc(N2CCCCC2)nc1N | -1.3% |
| CCC(C)[C@H](NC(=O)[C@@H]1CSC2c3ccccc3C(=O)N21)C(=O)NCC1CCCO1 (stereo not given in full) | -11.5% |
| C(=N\Nc1nc(-c2ccccc2)cs1)/c1cccnc1 | 4.2% |
| COc1ccc(/C=C2\SC(=S)N(CCCC(=O)Nc3ccc(C(=O)O)cc3)C2=O)cc1OC | -1.9% |
| Cn1c(C(=O)NC2CCCCC2)cc2sccc21 | -4.8% |
| CCc1ccc(OCc2nnc(SCC(=O)NC3CCCCC3)o2)cc1 | -6.8% |
| COc1ccc(OCC(=O)N/N=C/c2ccc(OC)c(OC)c2C(=O)O)cc1 | 53.1% (active) |
| CN(C)S(=O)(=O)N1CCc2ccc(NC(=O)C3CCCO3)cc2C1 (stereo not given) | -10.7% |
| COc1ccc(C2C(C(=O)N3CCCC3)c3cc(OC)c(OC)cc3C(=O)N2C)cc1OC (stereo not given) | -1.1% |
| COc1ccccc1OCC(=O)N(Cc1nc(-c2ccccc2)no1)C(C)C | -3.5% |
| O=C(COC(=O)c1ccccc1F)c1ccc(-n2nncc2-c2ccco2)cc1 | -3.3% |
| CC1(C)Nc2ccccc2C(=O)N1c1ccccc1 | -11.8% |
| COCCN1C(=O)/C(=C2/C(=O)N(CC(=O)Nc3ccccc3Cl)c3ccccc32)SC1=S | -3.5% |

| Structure (SMILES) | inhibition |
| --- | --- |
| Cc1cc(Cl)ccc1OCc1n[nH]c(=S)n1C1CCCCC1 | 4% |
| COCCNC(=O)c1ccc2c(Cl)c3c(nc2c1)CCC3 | -7.1% |
| Cc1ccc(N2CCN(CCCN3C(=O)C4CCCN4C3=O)CC2)cc1 (stereo not given) | 1.4% |
| COc1cc(/C=C2\SC(=O)N(Cc3ccc(Cl)cc3)C2=O)cc([N+](=O)[O-])c1O | 33% |
| COCCn1c(=N)c(S(=O)(=O)c2ccc(Br)cc2)cc2c(=O)n3ccccc3nc21 | 67.5% (active) |
| CCSc1nnc(NC(=O)C2CCCCC2C(=O)O)s1 (stereo not given) | 66.2% (active) |
| O=C(CN1C(=O)NC2(CCc3ccccc3C2)C1=O)Nc1ccc(F)cc1 (stereo not given) | 2% |
| c1coc(C2Nc3cccc4cccc(c34)N2)c1 | 18.4% |
| CC(=O)N(CC(=O)O)c1ccccc1 | -0.7% |
| Cc1cc2oc(=O)cc(CN(C)Cc3ccccc3F)c2cc1Cl | -0.7% |
| Cc1cccc(OCC(=O)Nc2nnn(C)n2)c1C | -6.4% |
| COc1ccc(S(=O)(=O)N2CCCCCC2)cc1C(=O)OCc1c(C)noc1C | 50.5% (active) |
| COCCCNc1nc2c(-c3ccc(C)cc3)nnn2c2ccccc12 | -6.1% |
| C/C(=N\NC(=O)c1c(-c2ccccc2Cl)noc1C)c1cccc(NC(=O)C(C)C)c1 | 77.1% (active) |
| Cc1nn(Cc2ccc(Cl)cc2)c(C)c1NC(=O)CSc1n[nH]c(C)c1[N+](=O)[O-] | -3.2% |
| COc1cc(SC#N)ccc1N=Cc1c(C)[nH]n(-c2ccc(C)c(C)c2)c1=O | -5.7% |
| COCCNC(=O)c1c(CSc2ccccc2)noc1C(=O)NCc1ccccc1 | -2.5% |
| Brc1cc2c(cc1CN1CCc3ccccc3C1)OCO2 | -4.6% |
| CC(=O)N1CCCN(Cc2cn(-c3cccc(C)c3)nc2-c2cccc(F)c2)CC1 | -2.6% |
| CCOC(=O)C1=NN(C(=O)c2cccc(Br)c2)C(O)(C(C)(C)C)C1 (stereo not given) | -3.2% |
| COc1ccc(COc2ccc(S(=O)(=O)N3CCCC3)cc2C(N)=O)cc1F | -6% |
| C/C(=N\NC(=O)C(=O)Nc1cccc(Cl)c1C)c1ccncc1 | -8% |
| Cc1ccc2c(c1)N(C(=O)CCC(=O)NCc1cccc(Br)c1)CC(C)O2 (stereo not given) | 90.4% (active) |
| COc1ccc(NS(=O)(=O)c2ccc3c(c2)[C@H]2C=CC[C@H]2[C@@H](c2ccc(C(=O)O)cc2)N3)cc1 | 4.5% |

| Structure (SMILES) | inhibition |
| --- | --- |
| Cn1c(N)c(C(=O)COC(=O)CCc2ccccc2)c(=O)n(C)c1=O | -4.8% |
| COc1ccc(S(=O)(=O)Nc2nccs2)cc1OC | -10.2% |
| c1ccc2c(CN3CCOCC3)csc2c1 | -4.5% |
| CC(=O)c1cccc(NC(=O)c2ccc(OC3CSC3)cc2)c1 | -7% |
| N=c1c(S(=O)(=O)c2ccc(Br)cc2)cc2c(=O)n3ccccc3nc2n1Cc1ccccc1 | -5.4% |
| OCC1(CCc2ccccc2)CCN(Cc2cc(Cl)ccc2O)CC1 | -10.5% |
| COc1ccc([N+](=O)[O-])cc1NC(=S)NC(NC(=O)C(c1ccccc1)c1ccccc1)C(Cl)(Cl)Cl (stereo not given) | 8% |
| CNc1nc(N)nc(-c2cc(Cl)ccc2OC)n1 | -4% |
| O=C1C=C(NCc2ccccc2)CCC1 | -5.3% |
| Cc1c(-n2c(=S)[nH]c3ccccc3c2=O)c(=O)n(-c2ccccc2)n1C | -7.5% |
| Cc1ccc(-n2cc(CN3CCN(C(=O)c4ncn[nH]4)CC3)c(-c3ccc(F)cc3)n2)cc1 | -3.9% |
| Cc1cccc(C)c1N1CCN(c2n[nH]c(N)n2)CC1 | -8.3% |
| CCc1cc(-c2n[nH]c(=S)n2CC(C)C)cs1 | 5.1% |
| O=C(Nc1c(F)cccc1F)c1ccc2c(c1)CCN2S(=O)(=O)c1ccccc1 | -8.4% |
| CCOC(=O)c1cnc2c(Cl)cccc2c1NCCN1CCOCC1 | -9.2% |
| O=C(NCCCN1CCCC1=O)c1csc2ccccc12 | -6.7% |
| CC(=O)c1ccc(N2CCN(C(=O)CCN3C(=S)NC(C)(C)CC3C)CC2)cc1 (stereo not given) | 1% |
| O=C(NC1CCCCC1)C(c1ccccc1)N1CCc2ccccc21 (stereo not given) | 3% |
| COc1ccc(S(=O)(=O)N2CCc3ccccc32)cc1C(=O)OCc1c(C)noc1C | 1% |
| CC(=O)c1cccc(NC(=O)NC(C)c2ccc3c(c2)OCO3)c1 (stereo not given) | -12.5% |
| COc1ccc(C2C(C#N)=C(N)Oc3cc(C)n(CCN4CCOCC4)c(=O)c32)cc1OC (stereo not given) | -4.7% |
| O=C(O)c1ccccc1NC(=O)c1cc(-c2ccccc2)nc2ccccc12 | -12.6% |
| COC(=O)N/N=C(\C)c1ccc2ccccc2c1OC(F)F | 68% (active) |
